NFkB transloc inh: blocks IL-1B driven NFkB nuclear translocation in HUVEC cells; HUVEC IL-1B NFkB p65 nuclear translocation imaging; inhibition, % at 2 µM; AID 796; actives 0.43% (n = 94,000);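 active = inhibition above about 30% together with a positive call from visual inspection of the well image, limit read from the data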;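 also: nuclear over cytoplasmic p65 intensity ratio measured by imaging; 0% = IL-1B stimulated DMSO wells and 100% = unstimulated DMSO wells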
IL1B cytotox: toxic to HUVEC cells under IL-1B stimulation; actives 0.41% (n = 94,000); HUVEC cell count loss, Hoechst imaging, IL-1B stimulated; cell count reduction, % at 2 µM;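 active = cell count reduction more than 3 SD above the screen-wide mean, cut at about 70% in these data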;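 also: normalized per plate to untreated control cells as the no-loss baseline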
HUVEC tox TNFa: HUVEC cytotoxicity counter-screen, TNF alpha stimulated; HUVEC TNFalpha-stimulated, Hoechst cell count, imaging; cell count reduction, % at 2 µM; actives 0.17% (n = 93,000); AID 848;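 active = cell count reduction exceeding the screen mean by over 5 SD, scaled to untreated wells per plate, cut at about 78% in these data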;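 also: cells counted after 24 h of TNF alpha exposure following the 1 h pretreatment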
NFkB transloc pot: enhances IL-1B driven NFkB nuclear translocation | HUVEC IL-1B NFkB p65 nuclear translocation imaging | activation, % at 2 µM | actives 0.3% (n = 94,000);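 active = activation above 40%, about the mean plus 3 SD, also judged a hit on visual image review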;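 also: percent activation is computed from the nuclear over cytoplasmic p65 intensity ratio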
E-sel TNF inh: TNF alpha driven E-selectin expression inhibition | HUVEC TNFa-induced E-selectin immunofluorescence, high content | inhibition, % at 2 µM | actives 0.71% (n = 120,000) | AID 1246;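 active = inhibition above the batch mean plus 3 SD, and confirmed as a hit on visual image review, cut at about 43% in these data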;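 also: 0% = TNF-stimulated DMSO wells and 100% = unstimulated control wells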
VCAM1 TNFa inh: reduces TNF alpha induced VCAM1 expression in HUVEC. HUVEC TNFa-induced VCAM-1 immunofluorescence, high-content imaging. inhibition, % at 2 µM. actives 0.48% (n = 95,000). AID 802;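 active = inhibition above the batch mean plus 3 SD, with images confirmed as a hit by eye, cut at about 37% in these data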;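 also: 0% = TNF-stimulated DMSO wells and 100% = unstimulated control wells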
Numbers without * were called inactive; u = inconclusive; x = no result given. This is a sample that favours compounds with a hit; in the whole collection about 1.6% have one here.

SMILES	NFkB transloc inh	IL1B cytotox	HUVEC tox TNFa	NFkB transloc pot	E-sel TNF inh	VCAM1 TNFa inh
O=C(c1ccccc1)N1CCN(c2ccccc2F)CC1	-4	-5	10	4	71*	0
C/C(=N\Nc1cccc2cccnc12)c1ccccc1O	x	x	x	x	72*	x
Cc1noc2ncc(C(=O)c3cc(F)ccc3O)cc12	-30	93*	6	30	12	14
COC(=O)CN1C(=S)N(c2ccc(Cl)cc2)C(=O)C1CC(=O)Nc1ccc(Cl)cc1 (centres undefined)	6	17	x	-5	57*	x
Cn1nc(-c2ccc(C(=O)NCC3CCCO3)cc2)c2ccccc2c1=O (centres undefined)	6	90*	6	-6	-15	21
CC(=O)Nc1ccc(OCC(O)Cn2nc(C)c(Br)c2C)cc1 (centres undefined)	-27	-1	-32	27	-26	28
COc1ccc(NC(=O)CN2C(=O)C(C)SC(C)C2=O)c(OC)c1 (centres undefined)	x	x	x	x	60	x
CCOc1ccc(C2/C(=C(\O)c3c(C)[nH]c(C(=O)OC)c3C)C(=O)C(=O)N2CCN(C)C)cc1 (centres undefined)	-11	-8	76	11	x	92*
CCn1c2ccccc2c2cc(/C(C)=N/O)ccc21	-2	6	-5	2	35	16
C/C(=N\Nc1cc(-c2ccccc2)nc(-c2ccccc2)n1)c1ccc(O)c(C)c1	x	x	x	x	80*	x
COc1cc(S(=O)(=O)NC2CCCC2)ccc1Cl	-13	-58	-24	13	0	9
CC(C)(Oc1ccc(Cl)cc1)C(=O)N(Cc1ccccc1)c1ccccn1	x	x	x	x	-7	x
Cc1cc(C)nc(SCNC(=O)c2ccccc2)n1	-21	81*	-27	21	-20	21
COCc1cc(C)n(CC(=O)Nc2ccc(Cl)cc2Cl)c(=O)c1C#N	-41	-2	-8	41*	-45	-10
Cc1ccc(C2(C)NC(=O)N(CCOc3ccccc3)C2=O)cc1 (centres undefined)	-8	-2	4	8	82*	17
CCOc1ccc(CCNC(=O)C2CCCN2C(=O)OCc2ccccc2)cc1OCC (centres undefined)	x	x	x	x	-16	x
Cc1c(C)c2c(C)[nH]nc2oc1=O	14	76*	-16	-14	38	2
COc1ccc(-c2nc(-c3ccc(NC(=O)c4ccc(Br)o4)cc3)no2)cc1OC	3	24	39	-3	x	76*
COc1ccc(OCCN2C(=O)NC(C)(c3ccc(C)cc3)C2=O)cc1 (centres undefined)	-23	22	37	23	6	10
CC(NS(=O)(=O)c1ccccc1)C(=O)Nc1nccs1 (centres undefined)	-44	-11	-11	44*	2	-20
N#CC1=C(N)Oc2c(ccc3ccccc23)C1c1cccs1 (centres undefined)	17	20	51	-17	6	80*
CC(C)CNC(=O)CC(=O)N/N=C/c1ccc(F)cc1	x	x	x	x	11	x
COc1ccc(C(=O)C2=NN(C(C)=O)CC2c2ccco2)cc1 (centres undefined)	x	x	x	x	-2	x
CC(C)CCNC(=O)C(=O)Nc1ccccc1	x	x	x	x	-6	x
O=C(Nc1ccc(NC(=O)C2CC2)cn1)c1ccccc1Cl	10	88*	-2	-10	-3	2
SMILES	NFkB transloc inh	IL1B cytotox	HUVEC tox TNFa	NFkB transloc pot	E-sel TNF inh	VCAM1 TNFa inh
CC(Sc1ncnc2ccccc12)C(=O)Nc1ccc2c(c1)OCCO2 (centres undefined)	x	x	x	x	-22	x
Cc1ccc(-c2nn3c(C)nnc3s2)cc1NC(=O)c1cccnc1	3	-11	-5	-3	x	1
CC(C)Oc1nnnn1-c1ccccc1	-2	2	1	2	-14	18
COc1ccc(CN2CCCCC2C(=O)Nc2ccc(OC)c(OCC(C)C)c2)cc1OC (centres undefined)	2	2	-10	-2	6	97*
C=CCOc1nc2c(c(=O)n(C)c(=O)n2C)n1C	-1	85*	x	1	-9	-37
O=C(CN1CCOCC1)Nc1ccc(OCc2ccccc2)cc1	3	11	7	-3	38	-1
CN(C(=O)c1cc2ccccc2oc1=O)C1(C)CCS(=O)(=O)C1 (centres undefined)	x	x	x	x	26	x
COc1cccc(CNC(=O)C2CCN(Cc3cnn(-c4ccccc4)c3-n3cccc3)CC2)c1	-63	-7	x	63*	8	18
COc1ccc(CCN(C)c2ccc(S(=O)(=O)N3CCCC3)cn2)cc1OC	x	x	x	x	76*	x
N/C(=N\OS(=O)(=O)c1ccc(Br)cc1)c1ccncc1	35*	-19	7	-35	-4	-8
O=C(c1cccs1)N1CCN(C(=O)C(c2ccccc2)c2ccccc2)CC1	40*	0	5	-40	1	4
N#Cc1ccc(NC(=O)C2CC(c3ccc(F)cc3)=NO2)cc1 (centres undefined)	-6	19	4	6	93*	-6
Cc1cccc(N)c1-c1c(C)cccc1N	x	x	x	x	12	x
COc1ccc(C(=O)CN2C(=O)NC3(CCCCC3)C2=O)cc1OC	x	x	x	x	-10	x
COc1ccc(CC(=O)NC(C)c2nnc(SCCOc3ccc(OC)cc3)n2C)cc1 (centres undefined)	u	24	83*	-64	10	8
CCC(=O)N1COC[C@@H]1Cc1ccccc1	x	x	x	x	-25	x
Clc1ccc(OCCCNCc2ccccc2)c(Br)c1	40*	-16	-2	-40	8	3
O=C(CN1C(=O)c2ccccc2C1=O)N1CCN(c2nnc(-c3ccccc3)c3ccccc23)CC1	6	0	-7	-6	-8	5
CCCN1Cc2cccc(C(=O)N3CCN(c4ccccc4)CC3)c2C1=O	-32	94*	0	32	8	14
CCCCc1nc(N2CCOCC2)c(C#N)c2c1COC(C)(C)C2	6	-19	-2	-6	-6	10
CCCCn1c(SCC(=O)N2CCOCC2)nnc1-c1ccoc1C	30	86*	-6	-30	-50	-5
O=C(COc1ccc([N+](=O)[O-])cc1Cl)NCCc1ccccc1	x	x	x	x	88*	x
Cc1ccc(-n2ncc3c(N4CCN(c5ccccc5)CC4)ncnc32)c(C)c1	-1	6	x	1	-4	96*
CSC1=NCCN1C(=O)Cc1ccc(Cl)cc1	-2	-2	10	2	-6	44*
COc1ccc(C=NCCC2(O)CC(C)N(C)CC2C)cc1 (centres undefined)	40*	-7	2	-40	0	2
COc1ccc(/C=C/C(=O)OCC(=O)NC(=O)NC(C)(C)C)cc1	x	x	x	x	28	x
C=CCNC(=O)c1onc(CSc2ccc(F)cc2)c1C(=O)NCCOC	11	-14	-3	-11	-8	2
COCc1nnc(NS(=O)(=O)c2ccc(C)cc2)s1	-10	2	0	10	13	-12
O=C1CC(c2ccccc2)CC2=C1CN(C1CCCCC1)CN2 (centres undefined)	6	0	-12	-6	70*	-6

Assay outcomes (PubChem)
